High-throughput results (PubChem)
A selection: hits, their analogues and other compounds. The true share with any hit is near 8.7%.
AMA1 RON2 block: inhibitors of Plasmodium falciparum AMA1-RON2 interaction | 0.2% of 360,000 active | AlphaScreen AMA1-biotinylated RON2 peptide binding | AID 720542 | Potency, µM (series often up to 58.2 µM), most hits filed as inhibitors; also: nearly all actives have a fitted effect of over 45% in size
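AMA1 (3D7) with his tag at 25 nM final met compounds first, then biotinylated RON2 peptide at 25 nM; detection used donor plus acceptor beads, 10 µg/mL apiece, read by AlphaScreen after 30 min at room temperature.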
VACV mCherry inh: vaccinia inhibition (mCherry reporter); Vaccinia virus mCherry reporter infection, fluorescence; 0.63% of 310,000 active; Potency, µM (titrated, usually from 36.5 µM), usual class: inhibitors; AID 720579; calls by dose curve; tested in A549 cells; also: nearly all actives have a fitted effect of over 35% in size
Pf growth 48h: P. falciparum growth inhibition at 48 hours (one generation); P. falciparum luciferase growth in erythrocytes, 48 h; Potency, µM (titrated, usually from 28.7 µM), actives largely listed as inhibitors; 5.9% of 310,000 active; AID 504832
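Cell-based growth assay: transgenic P. falciparum expressing firefly luciferase, cultured in red cells within RPMI 1640 containing 0.5% w/v Albumax, 24 mM bicarbonate and gentamycin. A drop in luciferase activity indicates inhibition.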
Pf growth 96h: P. falciparum growth inhibition at 96 hours; 6.9% of 320,000 active; P. falciparum luciferase reporter growth, 96 h; Potency, µM (top dose mostly 28.7 µM), hits mostly inhibitors
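Two parasite generations (96 h, 37 C, 5% CO2) of compound exposure in infected erythrocytes (0.05% parasitemia, 2% hematocrit). Luciferase-reporter P. falciparum; decreased luminescence indicates inhibited growth, aimed at apicoplast-acting delayed death.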
Vaccinia Venus: vaccinia inhibition (Venus reporter); Potency, µM (titrated, usually from 36.5 µM), most hits filed as inhibitors; AID 720580; Vaccinia virus Venus reporter expression, fluorescence; 0.46% of 330,000 active; calls by dose curve; tested in A549 cells; also: nearly all actives have a fitted effect of over 30% in size
Each line names hits and unclear results; the compound was inactive in the other large screens. Unless noted, calls follow the shape of the dose curve; as a rule, active = well fitted curve in the direction sought with a large enough effect; inconclusive = small, poorly fitted or top-dose-only effect, or another doubt; inactive = no such curve, though single readings can be large; an effect the other way counts as inactive or inconclusive.

C[N+](C)(C)c1ccc(/C=N/Nc2nc(Cl)c(C#N)c(Cl)c2Cl)cc1	Pf growth 48h 2.1µM, Pf growth 96h inconclusive
COc1ccc(Nc2cc(C)nc3ncnn23)c(OC)c1	Pf growth 96h 2.9µM (no result: VACV mCherry inh, Pf growth 48h, Vaccinia Venus)
CCOc1ccc(OCC(=O)Nc2nnc3n2CCS3)cc1	none (no result: AMA1 RON2 block, Pf growth 48h, Pf growth 96h)
COc1ccc(C2CC(c3ccc(F)cc3)n3nc(NC(=O)c4ccco4)nc3N2)cc1 (stereo unspecified)	none (no result: VACV mCherry inh, Vaccinia Venus)
CCOC(=O)c1cc(S(=O)(=O)Nc2cc(F)ccc2C)[nH]n1	none (no result: AMA1 RON2 block, Pf growth 48h, Pf growth 96h)
Cc1ccc(Nc2cc(C)nc3ncnn23)c(C)c1	Pf growth 96h 1.5µM
COc1ccccc1C/C(N)=N/OC(=O)c1cccc([N+](=O)[O-])c1C	Pf growth 48h 9.28µM
C=CCn1c(=N)n(CC(=O)OC)c2ccccc21	Pf growth 96h 11.7µM (no result: VACV mCherry inh)
COc1ccc(/C(N)=N/OC(=O)c2cccc([N+](=O)[O-])c2C)cc1	Pf growth 48h inconclusive
Cc1cc2c3c([nH]c2cc1S(=O)(=O)N1CCC2(CC1)OCCO2)CC(C)(C)CC3=O	Pf growth 48h 8.3µM, Pf growth 96h inconclusive (no result: VACV mCherry inh, Vaccinia Venus)
OC(CNC1CCCC1)COc1ccc(Cl)cc1 (stereo unspecified)	Pf growth 48h 15µM
N#Cc1c(Cl)nc(N/N=C/c2ccccc2)c(Cl)c1Cl	Pf growth 96h 5.2µM
CCCC[N+]12CCC(CC1)C(=C(c1ccccc1)c1ccccc1)C2	Pf growth 48h 1.3µM, Pf growth 96h 0.74µM
COc1cccc(NC(=O)C(=O)NCCc2csc(-c3ccc(C)cc3)n2)c1	none (no result: AMA1 RON2 block, Pf growth 48h, Pf growth 96h)
CCOC(=O)c1sc2ccccc2c1S(=O)(=O)NCc1ccc(F)cc1	none (no result: AMA1 RON2 block, Pf growth 48h, Pf growth 96h)
COc1ccc(CNc2ncnc3onc(-c4ccc(F)cc4)c23)cc1	none (no result: AMA1 RON2 block, Pf growth 48h, Pf growth 96h)
O=C(CS(=O)(=O)c1cccc2nsnc12)Nc1cc(F)ccc1F	none (no result: AMA1 RON2 block, Pf growth 48h, Pf growth 96h)
COc1nc(N=C(N)N)nc2ccc(C)cc12	Pf growth 48h 2.6µM, Pf growth 96h inconclusive (no result: AMA1 RON2 block, VACV mCherry inh, Vaccinia Venus)
CC1CC(c2ccccc2)n2nc(NC(=O)c3ccco3)nc2N1 (stereo unspecified)	Pf growth 96h 8.3µM
CCOC(=O)c1c[nH]c2ccc3ccccc3c2c1=O	Pf growth 48h inconclusive, Pf growth 96h 4.65µM (no result: VACV mCherry inh, Vaccinia Venus)
CCOc1ccc(C2=C(C=C(C#N)C#N)C(c3ccccc3)c3ccccc3O2)cc1 (stereo unspecified)	Pf growth 48h 3.7µM
C[n+]1cccc(/C=N/Nc2nc(Cl)c(C#N)c(Cl)c2Cl)c1	Pf growth 48h inconclusive
COc1cccc(NC(=O)Nc2cc(-c3cn4cccnc4n3)ccc2C)c1	none (no result: AMA1 RON2 block, Pf growth 48h, Pf growth 96h)
O=C(O)c1ccc2c(c1)C(=O)N(c1nccs1)C2=O	Pf growth 48h 3.3µM
COc1ccc(CNC(=O)CN2N=C(c3ccccc3)CCC2=O)c(OC)c1	none (no result: AMA1 RON2 block, Pf growth 48h, Pf growth 96h)
Cc1ccccc1OCC(O)CNC1CCCC1 (stereo unspecified)	Pf growth 48h inconclusive, Pf growth 96h inconclusive
Cc1n[nH]c(C)c1S(=O)(=O)N1CCc2ccccc2C1	Pf growth 96h 10µM (no result: VACV mCherry inh, Vaccinia Venus)
Cc1cc2[nH]c(=O)c(=O)[nH]c2cc1S(=O)(=O)Nc1cccc(C(F)(F)F)c1	none (no result: AMA1 RON2 block, Pf growth 48h, Pf growth 96h)
CCN(c1ccccc1)S(=O)(=O)c1ccc(Cl)c(C(=O)N(CC2CCCO2)C2CCS(=O)(=O)C2)c1 (stereo unspecified)	Pf growth 48h 1.7µM, Pf growth 96h inconclusive
COc1ccc(C2=NN3C(C2)c2ccccc2OC3c2cccs2)cc1 (stereo unspecified)	Pf growth 96h inconclusive
CCN(CC)CCCNC(=O)c1c2c(nc3ccccc13)C(=O)N(C1CCCCC1)C2	none (no result: AMA1 RON2 block, Pf growth 48h, Pf growth 96h)
CCC(Sc1nc(C)cc(C)n1)C(=O)NC1=NN=C(c2ccc(C)cc2)CS1 (stereo unspecified)	VACV mCherry inh inconclusive, Pf growth 48h inconclusive, Pf growth 96h 10µM, Vaccinia Venus inconclusive
COc1ccc(-c2cc3nc(-c4ccccc4)cc(N4CCC(O)CC4)n3n2)cc1	Pf growth 48h 10µM
CCCN1CCN(CCCNC(=O)Cn2c(-c3cccs3)cc3cc(Cl)ccc32)CC1	none (no result: AMA1 RON2 block, Pf growth 48h, Pf growth 96h)
Cc1nccn1Cc1ccccc1	none
COc1cc(OC)cc(-c2nnc(SCC(=O)N3CCC(C)CC3)o2)c1	none (no result: AMA1 RON2 block, Pf growth 48h, Pf growth 96h)
CCOC(=O)/C(C#N)=C/Nc1ccccc1NS(=O)(=O)c1ccc2c(c1)OCCO2	Pf growth 48h 9.3µM, Pf growth 96h 12µM (no result: VACV mCherry inh, Vaccinia Venus)
CCOc1ccc(C2C(C#N)=C(N)Oc3c2c(=O)oc2ccccc32)cc1 (stereo unspecified)	Pf growth 96h inconclusive
